Data on 20 compounds can be found in PubChem BioAssay.

Assay [1] can be described thus: sensitizers of A549 cells to miR-34 induction, primary screen, imaging, A549 dox-inducible miR-34, nuclei and caspase counts (AID 1347080). Particulars: A549 miR-34 inducible, Hoechst nuclei count, 48 h.
The nature of assay [2]: survival rescue of mitochondrial mutant cells in low glucose, primary screen, MELAS cybrids, Rieske KO mouse fibroblasts, CellTiter-Glo (AID 1508586;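 active = mean z-score across replicates of 1.96 or higher in either the MELAS or the Rieske mutant cell line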;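 note: z relative to plate mean and SD of compound and empty wells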). On the technique in general: In ATP-based viability assays light output follows the ATP content of the culture.
Setting [3] is: stronger effect = lower value, cell number ratio, induced over uninduced.
Setting [4] is: measured here: relative caspase fold change +Dox/-Dox.
Setting [5] is: measured here: total cells with miR-34 induction, stronger effect = lower value.
Setting [6] is: measured here: total cells without miR-34 induction.
The mark [7] stands for this setting: MELAS cybrid survival, CellTiter-Glo 48 h, stronger effect = higher value.
The mark [8] stands for this setting: Rieske KO mouse fibroblast survival, CellTiter-Glo 72 h.

The structures appear in SMILES notation. The source made the active and inactive calls.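 Rule for the calls, unless noted: active = compounds whose cell count with miR-34 switched on is under 0.7 times the count with it off; inactive = the rest.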
Note: test concentration not given here.

Take `CNc1ncnc2c1ncn2C1OC(CO)C(O)C1O` (stereo not given): the results for the fold change in assay [1] (setting [3]) and in assay [1] (setting [4]) were 0.908 (inactive) and 0.537, respectively. Further, the cell count in assay [1] (setting [5]) was found to be 7310; in assay [1] (setting [6]) it was 8050. Besides, the z-score was -0.0172 (inactive) in assay [2] (setting [7]) and -0.235 in assay [2] (setting [8]).
For the compound `CC(C)(C)c1ccc(-c2nc3ccccc3[nH]2)cc1`, the figures for the fold change in assay [1] (setting [3]) and in assay [1] (setting [4]) were 0.982 (inactive) and 0.555, respectively. For the same compound, the cell count in assay [1] (setting [5]) was 8150; in assay [1] (setting [6]) it was 8300. Also, the z-score in assay [2] (setting [7]) was -0.625 (inactive); in assay [2] (setting [8]) it was -3.26.
With `CCC(C)C(=O)OC1CC(O)C=C2C=CC(C)C(CCC(O)CC(O)CC(=O)O)[C@H]21` (stereo not given in full), the fold change in assay [1] (setting [3]) is 0.937 (inactive); in assay [1] (setting [4]) it was 0.958. Besides, the figures for the cell count in assay [1] (setting [5]) and in assay [1] (setting [6]) were 7720 and 8230, respectively. The values for the z-score in assay [2] (setting [7]) and in assay [2] (setting [8]) were 0.0242 (inactive) and -0.0533, respectively.
Regarding `CC(C)N(CCCNC(=O)Nc1ccc(C(C)(C)C)cc1)CC1OC(n2ccc3c(N)ncnc32)C(O)C1O` (stereo not given), the fold change in assay [1] (setting [3]) was 0.885 (inactive); in assay [1] (setting [4]) it was 0.359. Further, the cell count in assay [1] (setting [5]) worked out at 8440; in assay [1] (setting [6]), 9540. In addition, the z-score in assay [2] (setting [7]) was -0.287 (inactive); in assay [2] (setting [8]) it was 0.555.
In the case of `CC(=O)Nc1cccc2c1c(Sc1ccc(Cl)cc1)c(C)n2CC(=O)O`, the fold change in assay [1] (setting [3]) was 0.864 (inactive); in assay [1] (setting [4]) it was 0.281. The cell count was 7890 in assay [1] (setting [5]) and 9130 in assay [1] (setting [6]). Also, the z-score was -0.287 (inactive) in assay [2] (setting [7]) and -2.23 in assay [2] (setting [8]).
In the case of `O=S(=O)(c1ccccc1)c1cnc2c(N3CCNCC3)cccc2c1`, the fold change in assay [1] (setting [3]) was 0.946 (inactive); in assay [1] (setting [4]), 0.61. For the same compound, the cell count in assay [1] (setting [5]) amounted to 7690; in assay [1] (setting [6]), 8130. Further, the z-score was -0.577 (inactive) in assay [2] (setting [7]) and -0.0242 in assay [2] (setting [8]).
As to `CC1=C(C(=O)O)N2C(=O)C(NC(=O)C(N)c3ccccc3)[C@@H]2SC1` (stereo not given in full), the fold change in assay [1] (setting [3]) was 0.987 (inactive); in assay [1] (setting [4]), 0.849. In addition, the results for the cell count in assay [1] (setting [5]) and in assay [1] (setting [6]) were 7060 and 7150, respectively. In addition, the z-score in assay [2] (setting [7]) is -0.417 (inactive); in assay [2] (setting [8]) it was 0.0723.
For `N#CSc1cc(SC#N)c(N)nc1N`, the figures for the fold change in assay [1] (setting [3]) and in assay [1] (setting [4]) were 1.07 (inactive) and 0.703, respectively. Also, the cell count came out at 1940 in assay [1] (setting [5]) and 1820 in assay [1] (setting [6]). In addition, the z-score in assay [2] (setting [7]) was -0.481 (inactive); in assay [2] (setting [8]), -2.9.
Turning to `CNCc1ccc(C)c(NC(=O)c2ccc(Nc3nc(-c4ccccc4)c4ccccc4n3)cc2)c1`, the fold change in assay [1] (setting [3]) was 0.989 (inactive); in assay [1] (setting [4]), 0.59. Further, the cell count amounted to 6570 in assay [1] (setting [5]) and 6650 in assay [1] (setting [6]). The values for the z-score in assay [2] (setting [7]) and in assay [2] (setting [8]) were -0.615 (inactive) and -0.107, respectively.
With `CC(Cc1cc2c(c(C(N)=O)c1)N(CCCO)CC2)NCCOc1ccccc1OCC(F)(F)F` (stereo not given), the fold change was 0.869 (inactive) in assay [1] (setting [3]) and 0.814 in assay [1] (setting [4]). Also, the cell count in assay [1] (setting [5]) came out at 6950; in assay [1] (setting [6]) it was 8000. For the same compound, the z-score in assay [2] (setting [7]) was -0.42 (inactive); in assay [2] (setting [8]), -0.511.
For `C[C@]12C=CC(=O)N[C@@H]1CC[C@@H]1[C@H]2CC[C@]2(C)C(C(=O)Nc3cc(C(F)(F)F)ccc3C(F)(F)F)CC[C@@H]12` (stereo not given in full), the fold change in assay [1] (setting [3]) was 0.962 (inactive); in assay [1] (setting [4]), 0.927. The figures for the cell count in assay [1] (setting [5]) and in assay [1] (setting [6]) were 6640 and 6910, respectively. For the same compound, the z-score was -0.568 (inactive) in assay [2] (setting [7]) and 0.0125 in assay [2] (setting [8]).
Consider `Cc1ccc(S(=O)(=O)n2c(N)nc3ccccc32)cc1`, for which the fold change is 1.01 (inactive) in assay [1] (setting [3]) and 0.588 in assay [1] (setting [4]). Also, the cell count in assay [1] (setting [5]) was found to be 6490; in assay [1] (setting [6]) it was 6440. Also, the z-score in assay [2] (setting [7]) was -0.425 (inactive); in assay [2] (setting [8]), -0.074.
Take `C[C@H]1CC[C@H]2[C@@H](C)C(OC(=O)CCC(=O)O)O[C@H]3O[C@@]4(C)CC[C@@H]1[C@]32OO4` (stereo not given in full): the fold change in assay [1] (setting [3]) was 0.953 (inactive); in assay [1] (setting [4]), 0.708. Also, the values for the cell count in assay [1] (setting [5]) and in assay [1] (setting [6]) were 4220 and 4430, respectively. In addition, the z-score in assay [2] (setting [7]) was -0.298 (inactive); in assay [2] (setting [8]) it was -0.0832.
In the case of `O=C(CCc1ccc(O)cc1)c1c(O)cc(O)cc1OC1OC(CO)C(O)C(O)C1O` (stereo not given), the fold change in assay [1] (setting [3]) is 0.988 (inactive); in assay [1] (setting [4]), 0.673. In addition, the cell count in assay [1] (setting [5]) was determined as 10200; in assay [1] (setting [6]) it was 10400. The z-score in assay [2] (setting [7]) was -0.378 (inactive); in assay [2] (setting [8]) it was 0.518.
Regarding `CCCCC(=O)OC1CC[C@H]2[C@@H]3CCc4cc(O)ccc4[C@@H]3CC[C@]12C` (stereo not given in full), the fold change in assay [1] (setting [3]) was 0.855 (inactive); in assay [1] (setting [4]), 0.887. The cell count in assay [1] (setting [5]) amounted to 7760; in assay [1] (setting [6]) it was 9080. Besides, the results for the z-score in assay [2] (setting [7]) and in assay [2] (setting [8]) were -0.195 (inactive) and -0.141, respectively.
On to `CC(C)C1C(=O)NC(CCCN=C(N)N)C(=O)NCC(=O)NC(CC(=O)O)C(=O)NC(Cc2ccccc2)C(=O)N1C` (stereo not given), for which the fold change was 0.841 (inactive) in assay [1] (setting [3]) and 0.758 in assay [1] (setting [4]). The values for the cell count in assay [1] (setting [5]) and in assay [1] (setting [6]) were 304 and 361, respectively. Also, the z-score in assay [2] (setting [7]) is 0.703 (inactive); in assay [2] (setting [8]), -0.232.
With `CN1CCC(NC(=O)c2cc(-c3c(O)cc(O)cc3Oc3ccc([N+](=O)[O-])cc3)on2)CC1`, the fold change was 1.08 (inactive) in assay [1] (setting [3]) and 0.376 in assay [1] (setting [4]). For the same compound, the figures for the cell count in assay [1] (setting [5]) and in assay [1] (setting [6]) were 2520 and 2330, respectively. For the same compound, the z-score in assay [2] (setting [7]) is 2.88 (active); in assay [2] (setting [8]), -1.28.
Regarding `CC(=O)O[C@@]1(C(C)=O)CC[C@H]2[C@@H]3CCC4=CC(=O)CCC4=C3C(c3ccc(N(C)C)cc3)C[C@@]21C` (stereo not given in full), the fold change in assay [1] (setting [3]) is 1.04 (inactive); in assay [1] (setting [4]), 0.797. The cell count stood at 6660 in assay [1] (setting [5]) and 6380 in assay [1] (setting [6]). Also, the z-score was -0.373 (inactive) in assay [2] (setting [7]) and -0.0703 in assay [2] (setting [8]).
Take `C=C1C(=CC=C2CCC[C@]3(C)C(C(C)CCCC(C)C)CC[C@@H]23)CC(O)CC1O` (stereo not given in full): the fold change in assay [1] (setting [3]) is 0.908 (inactive); in assay [1] (setting [4]) it was 0.753. Besides, the values for the cell count in assay [1] (setting [5]) and in assay [1] (setting [6]) were 6380 and 7020, respectively. In addition, the z-score is 0.162 (inactive) in assay [2] (setting [7]) and 0.335 in assay [2] (setting [8]).
For the compound `CC(=CC(=O)OCCCCCCCCC(=O)O)CC1OC[C@H](CC2O[C@H]2C(C)C(C)O)C(O)C1O` (stereo not given in full), the fold change in assay [1] (setting [3]) is 0.939 (inactive); in assay [1] (setting [4]), 0.638. Also, the values for the cell count in assay [1] (setting [5]) and in assay [1] (setting [6]) were 8270 and 8800, respectively. The z-score in assay [2] (setting [7]) worked out at 0.679; in assay [2] (setting [8]) it was 5.51.
